Inconclusive results are not listed. Unmarked numbers belong to inactive results. Calls come from the whole dose curve; as a rule, active = well fitted cell-killing curve with a large enough effect; inconclusive = small, poorly fitted or top-dose-only effect; inactive = no such curve, though single readings can be large or run the other way.
assay: qHTS of pediatric cancer cell lines to identify multiple opportunities for drug repurposing: Primary screen for Rh30 cells (AID 1347107); conditions: Rh30 rhabdomyosarcoma viability, CellTiter-Glo luminescence, 48 h; series mostly up to 46 µM; activity change, negative = cytotoxic: at the top concentration; note: nearly all actives have a fitted effect of over 75% in size
In short: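 Cells (500-1,000/well) rested 5 h, then received compounds for 48 h; metabolically active cells were measured by CellTiter-Glo luminescence. Final concentrations spanned up to 46 µM (MIPE, 11-point) or 0.59 nM-46 µM (NPC, 8-point) in primary screens, 11-point in follow-ups.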
% is set by controls: 0 for no effect and ±100 for the full control effect.

Row | SMILES | activity change, negative = cytotoxic
1 | CCCCOC(=O)c1ccccc1C(=O)OCc1ccccc1 | 24.5% [at 92.7 µM]
2 | C[C@]12CC[C@H]3[C@@H](CCC4=CC(=O)CC[C@@]43C)[C@H]1CC[C@H]2OC(=O)CCC1CCCC1 | 10.5%
3 | CC1(C)CC/C(=C/c2ccc(Cl)cc2)C1(O)Cn1cncn1 (stereo not drawn) | 16.5% [at 92.7 µM]
4 | CC(N[C@H]1C[C@H]1c1ccccc1)c1ccc2c(c1)OCCO2 (stereo partly drawn) | 11.2%
5 | CC(C)(C)NC[C@H](O)c1ccc(O)cc1Cl | 22%
6 | C[C@]12CC[C@@H]3[C@@H](CCC4=CC(=O)CC[C@@H]43)[C@@H]1CC[C@@H]2OC(=O)CCc1ccccc1 | -0.725%
7 | CC(=CCCC1=CCC(C2=CC(=O)OC2O)OC1O)CCC1=C(C)CCCC1(C)C (stereo not drawn) | -0.712%
8 | COc1ccc(CC2NCCc3cc(OC)c(OC)cc32)cc1OC (stereo not drawn) | -2.86%
9 | C=C1C[C@H]2[C@H]3CCC(=O)[C@@]3(C)CC[C@@H]2[C@@]2(C)C=CC(=O)C=C12 | 15.6%
10 | O=[N+]([O-])c1c2ccccc2cc2ccccc12 | 23.2% [at 92.7 µM]
11 | CCc1c(C(=O)C(N)=O)c2c(OCC(=O)O)cccc2n1Cc1ccccc1 | 22.9%
12 | O=C1CCC[C@@H]2[C@H]3CCCN4CCC[C@@H](CN12)[C@@H]34 | 6.09%
13 | O=[N+]([O-])c1ccc([As](=O)(O)O)cc1 | 24.3%
14 | CCO/N=C(\CC)C1=C(O)CC(c2c(C)cc(C)cc2C)CC1=O (stereo not drawn) | 20.4% [at 92.7 µM]
15 | CN(C)NC(=O)CCC(=O)O | 8.12%
16 | CC(C)(C)c1cc(C=C(C#N)C#N)cc(Br)c1O | -5.6%
17 | O=C(O)CNC(=O)c1c(O)c2ccccc2n(Cc2ccccc2)c1=O | 13.2%
18 | CC(=O)O[C@@]12CO[C@H]1C[C@H](O)[C@@]1(C)C(=O)[C@H](O)C3=C(C)[C@@H](O)C[C@@](O)([C@@H](OC(=O)c4ccccc4)[C@@H]21)C3(C)C | 7.99%
